Source: PubChem (Buhrlage Lab, Dana-Farber Cancer Institute and Novartis Institutes for BioMedical Research (Cambridge, Mass))
Only some compounds are listed: those with a hit (about 14% of all), similar ones and a draw of the others.
USP30 inh: inhibitors of human USP30 deubiquitinase; AID 1645860; purified USP30, Ub-rhodamine cleavage fluorescence; inhibition, % at 25 µM; Q70CQ3; 47,000 tested, 5.3% active
USP10 inh: blocks human USP10 ubiquitin-rhodamine cleavage | AID 1645856 | inhibition, % at 20 µM | Q14694 | purified USP10, Ub-rhodamine fluorescence, 60 min | 47,000 tested, 1.1% active
USP8 block: human USP8 deubiquitinase inhibition; P40818; inhibition, % at 20 µM; 47,000 tested, 4.2% active; purified USP8, Ub-rhodamine cleavage fluorescence, 30 min
USP17 block: inhibitors of human USP17 deubiquitinase; purified USP17, Ub-rhodamine cleavage fluorescence, 3 h; inhibition, % at 50 µM; 47,000 tested, 6.5% active; AID 1645855
Target sequence (A8MUK1 whole entry, looked up): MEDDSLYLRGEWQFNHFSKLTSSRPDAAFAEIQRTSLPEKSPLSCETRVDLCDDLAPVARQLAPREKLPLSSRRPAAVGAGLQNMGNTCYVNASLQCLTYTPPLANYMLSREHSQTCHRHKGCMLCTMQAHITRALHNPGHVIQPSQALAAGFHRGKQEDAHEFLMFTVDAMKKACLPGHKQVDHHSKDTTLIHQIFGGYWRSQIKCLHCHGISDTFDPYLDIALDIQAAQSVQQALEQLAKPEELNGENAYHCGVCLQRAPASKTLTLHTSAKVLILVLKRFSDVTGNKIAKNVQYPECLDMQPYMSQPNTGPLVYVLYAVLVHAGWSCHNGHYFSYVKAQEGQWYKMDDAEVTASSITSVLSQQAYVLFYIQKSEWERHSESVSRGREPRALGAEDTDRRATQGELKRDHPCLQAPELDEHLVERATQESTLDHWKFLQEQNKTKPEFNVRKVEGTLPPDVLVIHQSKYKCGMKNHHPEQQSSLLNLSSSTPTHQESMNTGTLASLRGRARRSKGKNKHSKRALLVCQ
USP28 block: human USP28 deubiquitinase inhibition | inhibition, % at 25 µM | 47,000 tested, 3% active | purified USP28, Ub-rhodamine cleavage fluorescence, 30 min
Numbers stand for hits; n = inactive; x = no result shown. Cut-off read from the data, not from the text of the source: active = inhibition above about 30%; inactive = the rest.

SMILES	USP30 inh	USP10 inh	USP8 block	USP17 block	USP28 block
Cc1nc(C)n(CC2CCCN2Cc2c(C)noc2C)n1 (configuration not stated)	n	n	n	n	n
Fc1ccccc1Cc1nc(-c2ccc3nncn3c2)no1	n	n	n	x	53
O=C(CN1CCC(c2ccncc2)CC1)NCc1ccco1	n	n	n	n	n
O=C(NCc1ccc2c(c1)OCO2)c1c(O)c2cccnc2n(-c2ccccc2)c1=O	n	n	81	n	n
COc1cccc(CCN2C[C@H]3CCN(C(=O)c4ccnnc4)CC[C@H]3S2(=O)=O)c1	n	n	n	n	n
O=C(CCCCCn1c(=O)[nH]c2ccccc2c1=O)NCc1ccccc1Cl	47.9	n	n	n	n
COc1cc2c(C#N)c(N3CCCC3)nc3c2c(n1)NC(C)(c1ccc(-c2ccccc2)cc1)N3 (configuration not stated)	n	n	39	n	n
CSc1ccccc1NC(=O)c1ccc(N2CCOCC2)nn1	n	n	n	x	n
Clc1cc(-c2nc(-c3cccc(-c4ccn[nH]4)c3)no2)ccn1	n	n	n	40.9	n
COc1ccc(CCN2Cc3cc4ccccc4nc3OC2=O)cc1	n	n	n	n	n
CCOc1ccccc1NC(=O)C1(C)Cc2ccccc2C(=O)O1 (configuration not stated)	n	n	n	n	n
Cc1nn(C)c(C)c1NC(=O)CN1CCCCC1c1nc2ccccc2s1 (configuration not stated)	n	n	n	n	n
COc1cccc(NC(=O)Cn2cc(C(=O)C3CC3)c3ccccc32)c1	69	n	n	53	n
CC(=O)Nc1ccc(S(=O)(=O)N2CCCC(C(=O)Nc3cccc4ccccc34)C2)cc1 (configuration not stated)	56	n	n	n	n
Cc1nn(-c2ccc(-c3ccccc3)nn2)c(C)c1S(=O)(=O)NC(C)C	n	n	n	37.5	n
Clc1cccc(N2CCN(c3ncnc4nc[nH]c34)CC2)c1	n	n	n	56.4	n
O=C(CC1CCC2(CCNCC2)CC1)N1CCN(C2CCCCC2)CC1	n	n	n	n	n
C=C1CCC[C@]2(C)C[C@H]3OC(=O)C(CN4CCC(C(=O)OCC)CC4)[C@H]3CC12 (some centres not stated)	n	n	n	n	n
COc1cc(Cl)ccc1C(=O)Nc1cccc(-n2cnnn2)c1C	47	n	n	82	n
O=C(O)c1cccc2oc(-c3cccc4oc(-c5ccccc5O)nc34)nc12	n	n	n	46	n
Cc1cccc(N2CCN(CCNC(=O)c3cc4c(s3)CS(=O)(=O)C4)CC2)c1C	n	n	n	n	40
COc1cccc(NC(=O)c2nccnc2-c2nc3ccccc3s2)c1	n	n	n	n	n
CC1CCN([C@H]2CS(=O)(=O)C[C@@H]2S(=O)(=O)c2ccccc2)CC1	n	n	n	n	n
COc1ccc(C(=O)Nc2nc3n(n2)C(c2ccccc2)CC(=O)N3)cc1 (configuration not stated)	35	n	76	73	n
COc1cccc2c(C)nc(NC3=NCN(CCc4ccccc4)CN3)nc12	33	n	n	n	n
SMILES	USP30 inh	USP10 inh	USP8 block	USP17 block	USP28 block
COc1ccc(C)cc1NC(=O)c1ccc(N2CCOCC2)nn1	54	n	n	52	n
CNc1nccnc1C1CN(C(=O)c2c(C(C)C)noc2C)CCO1 (configuration not stated)	n	n	32.2	n	n
O=C(Cn1c(=O)n(-c2ccc(CC(=O)NC3CCCC3)cc2)c(=O)c2ccccc21)Nc1ccccc1[N+](=O)[O-]	n	44	80	n	n
COc1cc(OC)cc(C(=O)N2CCC3(C2)Nc2cccnc2NC3=NC2CCCC2)c1 (configuration not stated)	n	n	n	n	n
CCCN1CCN(C(=O)c2oc3ccccc3c2NC(=O)c2ccc(OCC)cc2)CC1	n	n	n	n	n
O=C1CC(C(=O)Nc2ccc3c(c2)OCO3)N=C(Nc2ccccc2)N1 (configuration not stated)	n	n	n	n	n
O=C(Nc1ccc(F)c(Cl)c1)c1ccc(N2CCCCS2(=O)=O)cc1Cl	n	n	n	n	52
CC1(C)C(=O)CC[C@@]2(C)C1CC[C@]1(C)C2CC[C@@H]2[C@H]3[C@H]4OC[C@@]3(CCC4(C)C)CC[C@]21C (some centres not stated)	31	n	n	n	n
Cc1cc(C)cc(NC(=O)Cc2nnc3c(-c4nc(C5CC5)no4)cccn23)c1	n	n	n	n	n
O=C(CN1C[C@@H](c2cccc(F)c2)[C@@]2(CCCC(=O)N2)C1)Nc1ccnn1C1CCCC1	n	n	n	n	n
Cc1cccc(NC(=O)Cc2nnc3c(-c4nc(C5CC5)no4)cccn23)c1	n	n	83	n	n
